In the supplement of paper PMC6555819:

Key:
Assay in all cases: PBM binding z-score (relative to random genomic background probes); higher = stronger binding; sequences stand for … in GC…GCGATTGACAGCGTAGAATGAAGG
[1] = system: FXR:RXRa (NR concentration 270 nM, RXRa partner concentration 90 nM)
Outline: (§1)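 The probes on custom Agilent 4×180K protein-binding microarrays were double-stranded, with 34-nt variable regions bearing direct-repeat seeds, single-nucleotide variants, half-site ablations and random human genomic background sequences. Incubation lasted 1 h with ligand-free nuclear receptor dimers in PBS pH 7.4, 2% milk, 0.02% Triton X-100, 1 mM DTT, 0.2 mg/mL BSA and 0.4 mg/ml salmon testes DNA. Antibodies against each partner (one per run) detected bound dimers, and fluorescence scans were regression-normalized. Binding z-scores take the random background probes as reference.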

[2] = system: LXRa:RXRa (NR concentration 270 nM, RXRa partner concentration 90 nM)
Outline: as §1

[3] = system: LXRa homodimer (NR concentration 270 nM)
Outline: as §1

[4] = system: LXRb:RXRa (NR concentration 270 nM, RXRa partner concentration 90 nM)
Outline: as §1

[5] = system: LXRb homodimer (NR concentration 270 nM)
Outline: as §1

[6] = system: PPARa:RXRa (NR concentration 270 nM, RXRa partner concentration 90 nM)
Outline: as §1

[7] = system: PPARg:RXRa (NR concentration 180 nM, RXRa partner concentration 90 nM)
Outline: as §1

[8] = system: PPARg:RXRa 270nM:90nM, anti-RXR (NR concentration 270 nM, RXRa partner concentration 90 nM)
Outline: as §1

[9] = system: PPARg:RXRa 30nM:10nM, anti-RXR (NR concentration 30 nM, RXRa partner concentration 10 nM)
Outline: as §1

[10] = system: PPARg:RXRa 90nM:30nM, anti-RXR (NR concentration 90 nM, RXRa partner concentration 30 nM)
Outline: as §1

[11] = system: PPARg:RXRa DBDmut IVT, anti-RXR (DBD mutation: RXRa K156A/R161A, NR concentration 270 nM, RXRa partner concentration 90 nM)
Outline: as §1

[12] = system: PPARg:RXRa IVT, anti-PPARg (NR concentration 270 nM, RXRa partner concentration 90 nM)
Outline: as §1

[13] = system: PPARg DBDmut:RXRa IVT, anti-PPARg (DBD mutation: PPARg1 K132A/R137A, NR concentration 270 nM, RXRa partner concentration 90 nM)
Outline: as §1

[14] = system: PPARg DBDmut IVT, anti-PPARg (DBD mutation: PPARg1 K132A/R137A, NR concentration 270 nM)
Outline: as §1

[15] = system: PPARg homodimer (NR concentration 180 nM)
Outline: as §1

[16] = system: PXR:RXRa (NR concentration 270 nM, RXRa partner concentration 90 nM)
Outline: as §1

[17] = system: PXR homodimer (NR concentration 270 nM)
Outline: as §1

[18] = system: RARa:RXR (NR concentration 270 nM, RXRa partner concentration 90 nM)
Outline: as §1

[19] = system: RARa homodimer (NR concentration 270 nM)
Outline: as §1

[20] = system: RARb:RXRa (NR concentration 270 nM, RXRa partner concentration 90 nM)
Outline: as §1

Sequence	PBM binding z-score [1]	PBM binding z-score [2]	PBM binding z-score [3]	PBM binding z-score [4]	PBM binding z-score [5]	PBM binding z-score [6]	PBM binding z-score [7]	PBM binding z-score [8]	PBM binding z-score [9]	PBM binding z-score [10]	PBM binding z-score [11]	PBM binding z-score [12]	PBM binding z-score [13]	PBM binding z-score [14]	PBM binding z-score [15]	PBM binding z-score [16]	PBM binding z-score [17]	PBM binding z-score [18]	PBM binding z-score [19]	PBM binding z-score [20]
GCTTACGGGTAAAAGGTTATAGCATGAATAGAAT	1.77	2.73	0.384	2.57	0.0166	4.81	7.24	7.67	6.08	8.3	1.1	3.12	0.792	0.799	1.62	2.36	0.623	3.75	0.86	1.98
AATACAGGGTCACTAGGCCAGGGTAGGTACGAAT	5.78	4.57	1.02	3.79	0.895	5.76	7.68	6.2	3.37	5.35	3.28	6	2.53	1.9	2.35	3.05	0.325	3.76	1.02	4.23
TAGCCTAGGTCAGATCGGGCCAGTTTACGCTATA	2.08	0.989	-0.49	0.503	-0.465	1.74	0.188	0.541	-0.568	-0.123	0.41	1.12	-0.332	-0.719	0.0651	1.13	-0.787	0.463	-1.05	2.69
TCATATAGGTAATACAGCTGAAAGTCGGCATCTA	0.752	0.674	-0.0282	0.475	0.431	1.14	0.839	2.26	3.95	3.15	4.01	1.94	0.896	1.18	1.1	0.684	-0.0774	0.947	0.987	0.188
CATACTGGGCCAAAGGTCATTGATTCCAATGCTC	5.32	5.39	4.2	5.17	1.29	6.71	11.9	10.1	10.1	11.1	4.86	6.31	1.88	1.07	3.77	5.52	1.72	6.32	1.82	4.71
GCATATAGGTAATACAAGGTGAAAATCCGATTGT	0.325	1.44	0.125	0.602	-0.207	1.5	1.55	1.09	0.599	0.773	3.55	3.21	0.778	0.777	0.494	0.273	0.142	1.85	0.843	0.306
CGTCCACGGTCAGAGAGGTCAGTGAATGCCGAGT	2.16	1.89	1.45	1.77	-0.73	2.33	0.382	0.996	-0.638	0.247	0.449	1.17	-1.02	-1.36	2.07	3.13	2.89	2.83	0.503	3.95
CAAACTAGGTCACGGAAGGTCAAAGTCGAATGAC	7.44	7.64	6.7	6.73	1.71	6.26	10.3	8.41	7.26	8.7	8.57	8.97	6.9	4.23	7.08	6.99	2.28	6.84	3.11	5.29
CCTAGCGGGCCAGGGTCACTCAAGCATTTCGCTT	2.02	1.7	-0.501	1.75	-1.09	3.22	0.585	1.45	-0.704	0.334	-0.418	0.39	-1.58	-1.58	0.563	2.61	-0.612	3.38	-0.206	2.53
GTACCAAGGTGACTAGGTCGTTGATGAGTAGGCG	0.348	0.174	-0.398	-0.125	-1.01	1.59	1.89	1.69	0.141	0.756	1.99	3.81	0.227	-0.333	0.145	0.12	-0.403	0.639	0.0203	1.55
TCTAGTTGGTCAAAGGTCACACATTCGAAATGCG	6.04	5.54	3.96	5.35	1.75	6.86	11.5	9.09	10.8	10.5	3.49	6.33	1.17	1.94	4.05	5.8	1.55	6.86	2.63	5.06
CTCGAAAGGTCGTGCTCAGTTGAGTATACCAAAC	4.37	3.75	0.291	3.5	0.338	4.85	2.54	3.47	0.941	2.53	0.724	1.41	0.908	0.182	1.01	3.56	0.333	3.85	0.101	3.85
CCGACTGGGGCAGAAAGGTTAGCATACCATCCGG	-0.121	0.018	-0.422	0.0251	-1.09	1.22	1.22	1.7	-0.0378	0.958	1.54	1.41	-0.783	-1.16	-0.251	0.123	-0.44	0.634	0.154	1.43
CCAGACAGGTGAAAGGTAACTCGGTCTGGTACGC	0.495	0.577	-0.368	0.702	-0.561	3.46	5.96	5.52	4.56	6.21	2.3	2.9	-0.38	-1.24	0.981	0.75	-0.111	1.77	0.392	1.2
